# Results published in paper PMC7862700, “An all-to-all approach to the identification of sequence-specific readers for epigenetic DNA modifications on cytosine”.
# Tests used:
# Assay in all cases: DAPPL (digital affinity profiling via proximity ligation, sequencing); 10 mM Tris-HCl pH 7.5, 50 mM NaCl, 1 mM DTT, 4% glycerol, room temperature, 30 min; GST-TFs on glutathione beads, 16-mer random dsDNA library, 0.1% formaldehyde crosslink after washing; high values mean tight binding
# [1] = molecular target: T1, FLI1 (Homo sapiens, UniProt Q01543 1-452); conditions: protein: recombinant; tags: N-terminal GST; dsDNA, one strand shown
# T1 sequence: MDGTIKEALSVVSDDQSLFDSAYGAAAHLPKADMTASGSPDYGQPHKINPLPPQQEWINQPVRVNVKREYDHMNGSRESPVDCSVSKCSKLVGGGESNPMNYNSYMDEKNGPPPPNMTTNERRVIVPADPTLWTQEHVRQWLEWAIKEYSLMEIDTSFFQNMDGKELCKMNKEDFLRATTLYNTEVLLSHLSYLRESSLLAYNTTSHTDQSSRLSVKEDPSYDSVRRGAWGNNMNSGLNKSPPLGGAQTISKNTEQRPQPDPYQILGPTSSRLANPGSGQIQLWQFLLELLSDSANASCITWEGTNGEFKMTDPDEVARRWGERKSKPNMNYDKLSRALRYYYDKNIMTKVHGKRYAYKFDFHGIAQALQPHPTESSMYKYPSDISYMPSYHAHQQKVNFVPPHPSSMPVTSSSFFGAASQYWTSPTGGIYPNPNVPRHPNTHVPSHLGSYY
# Procedure, shortened: (§1)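 The binding signal reported is, for every hexamer, its read frequency for a factor over its read frequency for the tag-only sample. Reads came from pools of yeast-expressed, GST-fused human transcription factors on glutathione beads, barcoded with DNA and mixed with that sample, which were incubated with 200 nmole of a random double-stranded 16-mer DNA library in Tris/NaCl/DTT/glycerol buffer at room temperature for 30 min. After washing, the pools were crosslinked with 0.1% formaldehyde, proximity-ligated with BsaI/T4 ligase for 1 h at 37 °C, PCR-amplified and sequenced on an Illumina NextSeq500.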
# [2] = molecular target: T2, ELK1 (Homo sapiens, UniProt P19419 1-428); conditions: protein: recombinant; tags: N-terminal GST; dsDNA, one strand shown
# T2 sequence: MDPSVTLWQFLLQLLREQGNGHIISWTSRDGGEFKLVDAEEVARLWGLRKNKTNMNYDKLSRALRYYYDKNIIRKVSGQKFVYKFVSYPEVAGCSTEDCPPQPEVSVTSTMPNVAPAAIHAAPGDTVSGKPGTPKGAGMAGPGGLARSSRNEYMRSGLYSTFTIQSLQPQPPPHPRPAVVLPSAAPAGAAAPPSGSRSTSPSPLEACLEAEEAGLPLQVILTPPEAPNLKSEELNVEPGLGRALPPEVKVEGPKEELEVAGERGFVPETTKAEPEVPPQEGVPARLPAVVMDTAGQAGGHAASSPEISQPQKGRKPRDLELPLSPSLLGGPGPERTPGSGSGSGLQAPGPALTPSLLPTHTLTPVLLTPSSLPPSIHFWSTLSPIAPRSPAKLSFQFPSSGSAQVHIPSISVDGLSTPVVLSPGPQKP
# Procedure, shortened: as §1
# [3] = molecular target: T3, GABPA (Homo sapiens, UniProt Q06546 1-454); conditions: protein: recombinant; tags: N-terminal GST; dsDNA, one strand shown
# T3 sequence: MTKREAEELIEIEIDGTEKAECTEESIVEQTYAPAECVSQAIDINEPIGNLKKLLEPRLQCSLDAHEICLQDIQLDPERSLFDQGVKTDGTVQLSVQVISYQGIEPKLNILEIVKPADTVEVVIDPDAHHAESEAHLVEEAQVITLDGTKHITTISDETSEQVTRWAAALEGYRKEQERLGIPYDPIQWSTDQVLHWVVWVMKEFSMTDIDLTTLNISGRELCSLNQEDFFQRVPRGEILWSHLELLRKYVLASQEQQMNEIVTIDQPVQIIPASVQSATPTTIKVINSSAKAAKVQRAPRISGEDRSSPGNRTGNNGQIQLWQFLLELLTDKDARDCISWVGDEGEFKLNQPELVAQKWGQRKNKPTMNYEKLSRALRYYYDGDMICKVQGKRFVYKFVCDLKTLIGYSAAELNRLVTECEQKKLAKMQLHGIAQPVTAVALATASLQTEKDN
# Procedure, shortened: as §1
# [4] = molecular target: ELF1 (Homo sapiens, UniProt P32519 1-619); conditions: protein: recombinant; tags: N-terminal GST; dsDNA, one strand shown
# Procedure, shortened: as §1
# [5] = molecular target: SPI1 (Homo sapiens, UniProt P17947 1-270); conditions: protein: recombinant; tags: N-terminal GST; dsDNA, one strand shown
# Procedure, shortened: as §1
# [6] = molecular target: SPIB (Homo sapiens, UniProt Q01892 1-262); conditions: protein: recombinant; tags: N-terminal GST; dsDNA, one strand shown
# Procedure, shortened: as §1
# [7] = molecular target: T4, FEV (Homo sapiens, UniProt Q99581 1-238); conditions: protein: recombinant; tags: N-terminal GST; dsDNA, one strand shown
# T4 sequence: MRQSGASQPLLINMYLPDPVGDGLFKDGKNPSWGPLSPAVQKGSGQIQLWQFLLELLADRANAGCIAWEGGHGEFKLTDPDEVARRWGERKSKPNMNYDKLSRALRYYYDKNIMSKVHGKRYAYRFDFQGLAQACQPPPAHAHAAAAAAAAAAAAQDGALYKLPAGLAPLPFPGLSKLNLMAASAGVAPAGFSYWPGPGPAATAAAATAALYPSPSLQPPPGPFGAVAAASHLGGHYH
# Procedure, shortened: as §1
# [8] = molecular target: ETV5 (Homo sapiens, UniProt P41161 1-510); conditions: protein: recombinant; tags: N-terminal GST; dsDNA, one strand shown
# Procedure, shortened: as §1
# [9] = molecular target: HSF1 (Homo sapiens, UniProt Q00613 1-529); conditions: protein: recombinant; tags: N-terminal GST; chain copies: 3; dsDNA, one strand shown
# Procedure, shortened: as §1
# [10] = molecular target: ELF4 (Homo sapiens, UniProt Q99607 1-663); conditions: protein: recombinant; tags: N-terminal GST; dsDNA, one strand shown
# Procedure, shortened: as §1
# [11] = molecular target: T5, ELK4 (Homo sapiens, UniProt P28324-2 1-405); conditions: protein: recombinant; tags: N-terminal GST; dsDNA, one strand shown
# T5 sequence: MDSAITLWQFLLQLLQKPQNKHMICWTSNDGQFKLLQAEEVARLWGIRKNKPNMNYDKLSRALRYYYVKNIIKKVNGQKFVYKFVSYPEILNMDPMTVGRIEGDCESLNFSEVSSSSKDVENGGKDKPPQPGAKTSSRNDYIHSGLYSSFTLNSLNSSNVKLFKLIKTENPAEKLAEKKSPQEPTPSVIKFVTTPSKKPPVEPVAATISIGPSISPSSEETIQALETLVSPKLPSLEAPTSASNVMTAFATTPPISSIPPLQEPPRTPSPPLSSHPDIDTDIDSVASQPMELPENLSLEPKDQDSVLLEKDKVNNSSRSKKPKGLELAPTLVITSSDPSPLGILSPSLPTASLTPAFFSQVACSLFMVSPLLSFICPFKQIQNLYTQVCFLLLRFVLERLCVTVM
# Procedure, shortened: as §1
# [12] = molecular target: T6, ETV2 (Homo sapiens, UniProt O00321 1-342); conditions: protein: recombinant; tags: N-terminal GST; dsDNA, one strand shown
# T6 sequence: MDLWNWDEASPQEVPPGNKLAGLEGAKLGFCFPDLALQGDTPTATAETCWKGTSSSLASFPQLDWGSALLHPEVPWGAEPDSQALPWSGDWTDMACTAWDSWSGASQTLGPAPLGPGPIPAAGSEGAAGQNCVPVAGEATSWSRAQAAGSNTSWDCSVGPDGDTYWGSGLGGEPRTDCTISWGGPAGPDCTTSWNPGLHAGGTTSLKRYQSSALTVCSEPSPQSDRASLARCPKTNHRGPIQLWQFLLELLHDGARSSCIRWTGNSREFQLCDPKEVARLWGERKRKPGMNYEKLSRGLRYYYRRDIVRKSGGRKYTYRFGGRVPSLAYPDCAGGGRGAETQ
# Procedure, shortened: as §1
# [13] = molecular target: T7, ELF3 (Homo sapiens, UniProt P78545 1-371); conditions: protein: recombinant; tags: N-terminal GST; dsDNA, one strand shown
# T7 sequence: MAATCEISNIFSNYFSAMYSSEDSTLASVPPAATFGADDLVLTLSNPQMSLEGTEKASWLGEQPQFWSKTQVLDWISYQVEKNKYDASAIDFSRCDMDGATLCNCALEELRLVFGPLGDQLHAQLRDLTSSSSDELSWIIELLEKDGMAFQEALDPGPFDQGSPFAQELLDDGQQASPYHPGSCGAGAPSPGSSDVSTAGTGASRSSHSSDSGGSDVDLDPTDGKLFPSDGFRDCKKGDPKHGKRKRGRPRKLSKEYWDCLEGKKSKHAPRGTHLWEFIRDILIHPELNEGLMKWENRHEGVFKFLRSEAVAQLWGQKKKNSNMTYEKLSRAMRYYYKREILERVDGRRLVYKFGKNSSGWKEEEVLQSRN
# Procedure, shortened: as §1
# [14] = molecular target: CRX (Homo sapiens, UniProt O43186 1-299); conditions: protein: recombinant; tags: N-terminal GST; dsDNA, one strand shown
# Procedure, shortened: as §1
# [15] = molecular target: ETV1 (Homo sapiens, UniProt P50549 1-477); conditions: protein: recombinant; tags: N-terminal GST; dsDNA, one strand shown
# Procedure, shortened: as §1
# ELF4, sequence (Q99607 whole entry): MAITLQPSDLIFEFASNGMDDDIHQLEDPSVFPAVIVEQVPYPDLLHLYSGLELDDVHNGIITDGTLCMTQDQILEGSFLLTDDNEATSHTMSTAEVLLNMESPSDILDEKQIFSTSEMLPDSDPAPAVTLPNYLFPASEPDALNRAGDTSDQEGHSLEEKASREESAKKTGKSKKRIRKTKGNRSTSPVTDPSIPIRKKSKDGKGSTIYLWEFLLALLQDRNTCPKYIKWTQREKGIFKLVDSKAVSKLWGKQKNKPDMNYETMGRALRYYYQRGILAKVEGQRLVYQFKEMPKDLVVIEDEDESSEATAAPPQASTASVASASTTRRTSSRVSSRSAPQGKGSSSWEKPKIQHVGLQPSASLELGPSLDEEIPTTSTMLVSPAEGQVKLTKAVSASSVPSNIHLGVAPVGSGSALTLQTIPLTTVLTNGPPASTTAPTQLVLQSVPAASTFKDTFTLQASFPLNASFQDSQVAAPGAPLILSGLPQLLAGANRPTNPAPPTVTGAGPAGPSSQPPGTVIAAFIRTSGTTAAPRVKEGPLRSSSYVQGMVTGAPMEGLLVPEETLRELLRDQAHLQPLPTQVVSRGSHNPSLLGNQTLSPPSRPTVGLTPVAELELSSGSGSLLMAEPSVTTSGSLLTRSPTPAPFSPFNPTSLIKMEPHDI
# ETV1, sequence (P50549 whole entry): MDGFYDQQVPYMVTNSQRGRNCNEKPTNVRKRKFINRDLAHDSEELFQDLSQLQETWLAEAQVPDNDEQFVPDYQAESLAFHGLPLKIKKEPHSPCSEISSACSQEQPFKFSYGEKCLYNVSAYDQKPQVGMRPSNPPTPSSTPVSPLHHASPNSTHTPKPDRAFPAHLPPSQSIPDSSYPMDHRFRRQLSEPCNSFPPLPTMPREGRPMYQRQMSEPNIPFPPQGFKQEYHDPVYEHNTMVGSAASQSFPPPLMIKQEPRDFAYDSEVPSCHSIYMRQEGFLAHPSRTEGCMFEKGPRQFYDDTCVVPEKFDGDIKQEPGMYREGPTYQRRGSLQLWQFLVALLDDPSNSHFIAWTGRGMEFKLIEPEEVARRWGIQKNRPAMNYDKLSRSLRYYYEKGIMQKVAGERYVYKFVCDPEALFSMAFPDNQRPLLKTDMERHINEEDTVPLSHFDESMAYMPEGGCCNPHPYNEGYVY
# HSF1, sequence (Q00613 whole entry): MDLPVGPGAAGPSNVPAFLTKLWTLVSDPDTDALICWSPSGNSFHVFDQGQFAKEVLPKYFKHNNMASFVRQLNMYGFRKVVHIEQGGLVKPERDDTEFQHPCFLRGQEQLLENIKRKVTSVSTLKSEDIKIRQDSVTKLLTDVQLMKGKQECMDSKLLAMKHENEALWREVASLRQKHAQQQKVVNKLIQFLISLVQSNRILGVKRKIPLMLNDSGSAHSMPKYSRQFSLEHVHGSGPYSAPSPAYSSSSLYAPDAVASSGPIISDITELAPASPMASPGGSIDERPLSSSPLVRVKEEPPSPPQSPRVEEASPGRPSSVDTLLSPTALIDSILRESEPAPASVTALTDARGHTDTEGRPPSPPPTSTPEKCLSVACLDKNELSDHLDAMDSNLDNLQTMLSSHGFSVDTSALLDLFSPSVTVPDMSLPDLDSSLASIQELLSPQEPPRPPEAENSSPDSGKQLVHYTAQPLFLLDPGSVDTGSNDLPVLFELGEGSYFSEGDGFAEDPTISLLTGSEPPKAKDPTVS
# CRX, sequence (O43186 whole entry): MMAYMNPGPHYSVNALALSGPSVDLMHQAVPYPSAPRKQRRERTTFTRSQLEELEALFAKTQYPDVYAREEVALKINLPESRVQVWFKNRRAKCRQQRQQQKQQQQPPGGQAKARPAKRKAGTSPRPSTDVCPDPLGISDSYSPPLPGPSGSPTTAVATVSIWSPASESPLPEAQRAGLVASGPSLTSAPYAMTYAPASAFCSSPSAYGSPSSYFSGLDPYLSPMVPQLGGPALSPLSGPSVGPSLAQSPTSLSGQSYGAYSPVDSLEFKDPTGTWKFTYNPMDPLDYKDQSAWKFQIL
# SPIB, sequence (Q01892 whole entry): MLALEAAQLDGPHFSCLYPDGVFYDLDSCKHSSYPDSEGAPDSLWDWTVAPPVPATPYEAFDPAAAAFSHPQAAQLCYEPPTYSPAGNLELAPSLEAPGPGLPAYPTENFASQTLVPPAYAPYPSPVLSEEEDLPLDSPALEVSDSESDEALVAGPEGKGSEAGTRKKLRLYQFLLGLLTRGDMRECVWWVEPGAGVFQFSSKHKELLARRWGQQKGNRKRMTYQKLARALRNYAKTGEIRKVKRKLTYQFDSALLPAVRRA
# ELF1, sequence (P32519 whole entry): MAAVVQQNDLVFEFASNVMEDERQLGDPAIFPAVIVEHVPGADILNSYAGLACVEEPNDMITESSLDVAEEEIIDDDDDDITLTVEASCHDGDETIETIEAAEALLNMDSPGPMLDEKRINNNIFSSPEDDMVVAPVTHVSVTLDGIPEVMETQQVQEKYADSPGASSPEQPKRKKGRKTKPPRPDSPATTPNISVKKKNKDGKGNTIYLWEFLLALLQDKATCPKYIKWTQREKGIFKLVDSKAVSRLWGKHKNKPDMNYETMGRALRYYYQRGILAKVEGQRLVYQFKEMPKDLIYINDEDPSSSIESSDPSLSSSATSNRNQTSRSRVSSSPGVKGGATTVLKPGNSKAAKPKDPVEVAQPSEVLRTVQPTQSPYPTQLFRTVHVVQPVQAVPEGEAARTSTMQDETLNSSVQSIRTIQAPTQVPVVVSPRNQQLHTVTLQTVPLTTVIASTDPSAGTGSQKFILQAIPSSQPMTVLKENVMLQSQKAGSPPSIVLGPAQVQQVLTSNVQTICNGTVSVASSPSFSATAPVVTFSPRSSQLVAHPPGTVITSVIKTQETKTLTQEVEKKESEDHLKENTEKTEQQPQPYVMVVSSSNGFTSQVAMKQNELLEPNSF
# ETV5, sequence (P41161 whole entry): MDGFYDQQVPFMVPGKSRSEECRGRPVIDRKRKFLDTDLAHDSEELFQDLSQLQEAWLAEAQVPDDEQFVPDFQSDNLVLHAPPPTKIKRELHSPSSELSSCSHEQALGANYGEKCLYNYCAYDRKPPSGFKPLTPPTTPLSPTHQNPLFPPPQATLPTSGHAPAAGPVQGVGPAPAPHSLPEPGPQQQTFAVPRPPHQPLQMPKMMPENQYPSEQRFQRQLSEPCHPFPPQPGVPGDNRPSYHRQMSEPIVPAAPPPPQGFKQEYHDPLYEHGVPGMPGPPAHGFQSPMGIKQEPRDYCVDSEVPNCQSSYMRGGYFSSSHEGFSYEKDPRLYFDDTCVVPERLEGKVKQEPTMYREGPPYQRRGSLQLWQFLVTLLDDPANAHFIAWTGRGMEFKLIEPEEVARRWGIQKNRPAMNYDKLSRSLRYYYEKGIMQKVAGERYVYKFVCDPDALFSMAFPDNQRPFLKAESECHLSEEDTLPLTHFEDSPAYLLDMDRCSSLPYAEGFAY
sequence,measurement,setting,value
AAGCCC,binding signal,[1],"1.04 fold enrichment (6-mer frequency, TF over GST control)"
same,binding signal,[2],"1.07 fold enrichment (6-mer frequency, TF over GST control)"
same,binding signal,[3],"1.11 fold enrichment (6-mer frequency, TF over GST control)"
same,binding signal,[4],"1.08 fold enrichment (6-mer frequency, TF over GST control)"
same,binding signal,[5],"1.04 fold enrichment (6-mer frequency, TF over GST control)"
same,binding signal,[6],"1.07 fold enrichment (6-mer frequency, TF over GST control)"
same,binding signal,[7],"1.06 fold enrichment (6-mer frequency, TF over GST control)"
same,binding signal,[8],"1.04 fold enrichment (6-mer frequency, TF over GST control)"
same,binding signal,[9],"1.22 fold enrichment (6-mer frequency, TF over GST control)"
same,binding signal,[10],"1.04 fold enrichment (6-mer frequency, TF over GST control)"
same,binding signal,[11],"1.06 fold enrichment (6-mer frequency, TF over GST control)"
same,binding signal,[12],"1.11 fold enrichment (6-mer frequency, TF over GST control)"
same,binding signal,[13],"1.04 fold enrichment (6-mer frequency, TF over GST control)"
same,binding signal,[14],"1.54 fold enrichment (6-mer frequency, TF over GST control)"
same,binding signal,[15],"1.06 fold enrichment (6-mer frequency, TF over GST control)"
